# Experimental data as given in the supplement of paper PMC9844399.
# Structures can show the parent of a compound that is named as a salt.
# Test system: HeLa
# Assay: nuclear count per well, robust Z-score vs DMSO; higher = more cells (less toxicity)
# Conditions: 10 µM; 6 h
# 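Also: Hoechst-stained nuclei counted by automated confocal imaging of four fields per well in 384-well plates, with the robust Z-score based on the per-plate DMSO median and robust SD.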
row,Compound,nuclear count per well
1,C[C@]12CC[C@@H]3c4ccc(OS(=O)(=O)O)cc4CC[C@H]3[C@@H]1CCC2=O [Estropipate],-0.293
2,CC1(C)S[C@@H]2[C@H](NC(=O)COc3ccccc3)C(=O)N2[C@H]1C(=O)O [Penicillin V Potassium],-0.676
3,CCCNC(C)C(=O)Nc1c(C)csc1C(=O)OC (stereo not drawn),-0.629
4,CC(=O)Oc1ccccc1C(=O)O [Acetylsalicylic acid],0.326
5,COc1cc2c3cc1Oc1c(OC)c(OC)cc4c1[C@@H](Cc1ccc(OC(=O)c5ccc([N+](=O)[O-])cc5)c(c1)Oc1ccc(cc1)C[C@@H]3N(C)CC2)N(C)CC4 [E6 berbamine],0.0814
6,O=C1NC(=O)C(c2ccccc2[N+](=O)[O-])=C1Nc1ccc(O)c(Cl)c1,-0.894
7,CC(=O)OCC[N+](C)(C)C [Acetylcholine Chloride],-0.214
8,CC(C)(C#N)c1cc(Cn2cncn2)cc(C(C)(C)C#N)c1 [Anastrozole],0.154
9,C[C@H]1COC2=C1C(=O)C(=O)c1c2ccc2c1CCCC2(C)C [Cryptotanshinone],-1.07
10,CCCCC/C=C\C\C=C/C=C/C=C/[C@@H](SC[C@H](N)C(=O)NCC(=O)O)[C@@H](O)CCCC(=O)O [Leukotriene D4],-1.32
11,CN1[C@@H]2CC[C@H]1C[C@@H](OC(c1ccccc1)c1ccccc1)C2 [Benztropine Mesylate],0.869
12,CCCCCOC(=O)Nc1nc(=O)n([C@@H]2O[C@H](C)[C@@H](O)[C@H]2O)cc1F [Capecitabine],0.409
13,O=C(O)C(O)C(O)C(=O)O (stereo not drawn) [Tartaric acid],1.02
14,CCN1CC(CCN2CCOCC2)C(c2ccccc2)(c2ccccc2)C1=O (stereo not drawn),0.0687
15,CCCCC[C@H](O)/C=C/C1=C(C/C=C\CCCC(=O)O)C(=O)CC1 [Prostaglandin B2],1.37
16,CO[C@H]1/C=C/O[C@@]2(C)Oc3c(C)c(O)c4c(O)c(c(/C=N/N5CCN(C)CC5)c(O)c4c3C2=O)NC(=O)/C(C)=C\C=C\[C@H](C)[C@H](O)[C@@H](C)[C@@H](O)[C@@H](C)[C@H](OC(C)=O)[C@@H]1C [Rifampin (Rifampicin)],0.0845
17,CS(=O)(=O)CCNCc1ccc(-c2ccc3ncnc(Nc4ccc(OCc5cccc(F)c5)c(Cl)c4)c3c2)o1 [Lapatinib Ditosylate],0.113
18,CN(C)CCC[C@@]1(c2ccc(F)cc2)OCc2cc(C#N)ccc21 [Escitalopram],0.345
19,N=C(N)NC(=N)NCCc1ccccc1 [Phenformin hydrochloride],-0.167
20,C[C@H]1c2cccc(O)c2C(=O)C2=C(O)[C@]3(O)C(=O)C(C(N)=O)=C(O)[C@@H](N(C)C)[C@@H]3[C@@H](O)[C@@H]21,0.141
21,CC(C)(C)C(=O)OCOP(=O)(COCCn1cnc2c(N)ncnc21)OCOC(=O)C(C)(C)C [Adefovir Dipivoxil],-0.859
22,CN[C@@H]1[C@H](O[C@H]2[C@H](O[C@H]3[C@H](O)[C@@H](O)[C@H](N=C(N)N)[C@@H](O)[C@@H]3N=C(N)N)O[C@@H](C)[C@]2(O)C=O)O[C@@H](CO)[C@H](O)[C@H]1O [Streptomycin Sulfate],0.805
23,Oc1ccc(/C=C/c2cc(O)cc(O)c2)cc1 [Resveratrol],0.108
24,CO[C@H]1C[C@@H]2CC[C@@H](C)[C@@](O)(O2)C(=O)C(=O)N2CCCC[C@H]2C(=O)O[C@H]([C@H](C)C[C@@H]2CC[C@@H](OC(=O)C(C)(CO)CO)[C@H](OC)C2)CC(=O)[C@H](C)/C=C(\C)[C@@H](O)[C@@H](OC)C(=O)[C@H](C)C[C@H](C)/C=C/C=C/C=C/1C [Temsirolimus],0.576
25,CN1CC(=O)N2[C@H](c3ccc4c(c3)OCO4)c3[nH]c4ccccc4c3C[C@@H]2C1=O [Tadalafil],-0.7
26,CNC(=O)c1cnn(-c2nc(N)c3ncn([C@@H]4O[C@H](CO)[C@@H](O)[C@H]4O)c3n2)c1 [Regadenoson],1.3
27,C/C=C/C/C=C/CCC(=O)[C@H]1O[C@H]1C(N)=O [Cerulenin],-1.33
28,Cc1ccc(C(=O)Nc2ccc(S(=O)(=O)O)c3cc(S(=O)(=O)O)cc(S(=O)(=O)O)c23)cc1NC(=O)c1cccc(NC(=O)Nc2cccc(C(=O)Nc3cc(C(=O)Nc4ccc(S(=O)(=O)O)c5cc(S(=O)(=O)O)cc(S(=O)(=O)O)c45)ccc3C)c2)c1 [Suramin sodium salt],-0.987
